Assay results reported in PMC7826789 (International Journal of Molecular Sciences, 2021).

Test system: EGFR

Row | SMILES | Kinases covered
1 | Cl.O=C(O[C@H]1CN[C@H](C#Cc2cc3ncnc(Nc4ccc5c(cnn5Cc5ccccc5)c4)c3s2)C1)N1CCOCC1 [GSK200398A] | EGFR
2 | O=C(Nc1cccc(-c2nn3ncccc3c2-c2ccnc(Nc3cccnc3)n2)c1)c1c(F)cccc1F [GSK312879] | EGFR
3 | C#Cc1cccc(Nc2ncnc3cc(OC)c(OC4CCN(C)CC4)cc23)c1 [BI00007366] | EGFR
4 | Fc1cccc(COc2ccc(Nc3ncncc3C#Cc3ccccc3)cc2Cl)c1 [GW651576X] | EGFR
5 | Cl.O=S1CCN(Cc2ccc(-c3ccc4ncnc(Nc5ccc(OCc6ccccc6)c(F)c5)c4c3)o2)CC1 [GW576924A] | EGFR
6 | COc1cc2ncnc(Nc3cccc(Cl)c3F)c2cc1O[C@H]1CC[C@@]2(CC1)NCCNC2=O [BI00113608] | EGFR
7 | COc1cc2ncnc(Nc3cccc(Cl)c3F)c2cc1O[C@H]1CC[C@H]([C@@H]2NCCNC2=O)CC1 [BI00133844] | EGFR
8 | COc1cc2ncnc(Nc3ccc(F)c(Cl)c3)c2cc1O[C@H]1CC[C@H](N)CC1 [BIBW3133BS] | EGFR

Test system: ERBB2

Row | SMILES | Kinases covered
9 | Cl.O=C(O[C@H]1CN[C@H](C#Cc2cc3ncnc(Nc4ccc5c(cnn5Cc5ccccc5)c4)c3s2)C1)N1CCOCC1 [GSK200398A] | ERBB2
10 | O=C(Nc1cccc(-c2nn3ncccc3c2-c2ccnc(Nc3cccnc3)n2)c1)c1c(F)cccc1F [GSK312879] | ERBB2
11 | C#Cc1cccc(Nc2ncnc3cc(OC)c(OC4CCN(C)CC4)cc23)c1 [BI00007366] | ERBB2
12 | Cl.O=S1CCN(Cc2ccc(-c3ccc4ncnc(Nc5ccc(OCc6ccccc6)c(F)c5)c4c3)o2)CC1 [GW576924A] | ERBB2
13 | COc1cc2ncnc(Nc3cccc(Cl)c3F)c2cc1O[C@H]1CC[C@@]2(CC1)NCCNC2=O [BI00113608] | ERBB2
14 | CN(C)c1cc2c(Nc3ccc4c(cnn4Cc4ccccc4)c3)ncnc2cn1 [GW282974X] | ERBB2
15 | COc1cc2ncnc(Nc3cccc(Cl)c3F)c2cc1O[C@H]1CC[C@H]([C@@H]2NCCNC2=O)CC1 [BI00133844] | ERBB2
16 | COc1cc2ncnc(Nc3ccc(F)c(Cl)c3)c2cc1O[C@H]1CC[C@H](N)CC1 [BIBW3133BS] | ERBB2

Test system: ERBB4

Row | SMILES | Kinases covered
17 | COc1cc2ncnc(Nc3ccc4c(cnn4Cc4ccccc4)c3)c2cc1OC.Cl [GW282449A] | ERBB4
18 | Cl.c1ccc(Cc2nc3ccc(Nc4ncnc5ccccc45)cc3[nH]2)cc1 [GR269666A] | ERBB4
19 | Cl.O=C(O[C@H]1CN[C@H](C#Cc2cc3ncnc(Nc4ccc5c(cnn5Cc5ccccc5)c4)c3s2)C1)N1CCOCC1 [GSK200398A] | ERBB4
20 | O=C(Nc1cccc(-c2nn3ncccc3c2-c2ccnc(Nc3cccnc3)n2)c1)c1c(F)cccc1F [GSK312879] | ERBB4
21 | CN(C)c1cc2c(Nc3ccc4c(cnn4Cc4ccccc4)c3)ncnc2cn1 [GW282974X] | ERBB4
22 | COc1cc2ncnc(Nc3cccc(Cl)c3F)c2cc1O[C@H]1CC[C@H]([C@@H]2NCCNC2=O)CC1 [BI00133844] | ERBB4
